Two sequences from paper PMC7862700, “An all-to-all approach to the identification of sequence-specific readers for epigenetic DNA modifications on cytosine” can be followed below.

What all share (assay): DAPPL (digital affinity profiling via proximity ligation, sequencing); 10 mM Tris-HCl pH 7.5, 50 mM NaCl, 1 mM DTT, 4% glycerol, room temperature, 30 min; GST-TFs on glutathione beads, 16-mer random dsDNA library, 0.1% formaldehyde crosslink after washing; high values mean tight binding
For one assay, the target named is T1, FLI1 (Homo sapiens, UniProt Q01543 1-452).
T1 sequence: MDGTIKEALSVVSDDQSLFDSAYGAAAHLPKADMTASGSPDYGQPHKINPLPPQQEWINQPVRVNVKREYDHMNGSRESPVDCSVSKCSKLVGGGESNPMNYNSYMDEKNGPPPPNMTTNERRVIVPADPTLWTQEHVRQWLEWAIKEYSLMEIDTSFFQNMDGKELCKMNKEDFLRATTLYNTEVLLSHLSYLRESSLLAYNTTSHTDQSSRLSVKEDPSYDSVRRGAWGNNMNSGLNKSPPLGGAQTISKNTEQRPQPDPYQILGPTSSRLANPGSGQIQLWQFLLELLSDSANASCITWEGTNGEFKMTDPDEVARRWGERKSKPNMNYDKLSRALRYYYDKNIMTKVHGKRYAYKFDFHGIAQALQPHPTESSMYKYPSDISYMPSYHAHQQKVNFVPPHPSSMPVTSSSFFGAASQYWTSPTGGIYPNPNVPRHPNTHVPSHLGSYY
Particulars: protein: recombinant; tags: N-terminal GST; dsDNA, one strand shown. The method in brief: (§1)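 Each value of binding signal is a hexamer's read frequency for a factor divided by the same hexamer's frequency in the tag-only sample. Barcoded, bead-captured GST fusions of human transcription factors made in yeast were pooled with that sample and incubated with 200 nmole of a random double-stranded 16-mer DNA library in Tris/NaCl/DTT/glycerol buffer at room temperature for 30 min. Washing, 0.1% formaldehyde crosslinking, proximity ligation, PCR and Illumina NextSeq500 sequencing followed.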

Another assay has as its target T2, ELK1 (Homo sapiens, UniProt P19419 1-428).
T2 sequence: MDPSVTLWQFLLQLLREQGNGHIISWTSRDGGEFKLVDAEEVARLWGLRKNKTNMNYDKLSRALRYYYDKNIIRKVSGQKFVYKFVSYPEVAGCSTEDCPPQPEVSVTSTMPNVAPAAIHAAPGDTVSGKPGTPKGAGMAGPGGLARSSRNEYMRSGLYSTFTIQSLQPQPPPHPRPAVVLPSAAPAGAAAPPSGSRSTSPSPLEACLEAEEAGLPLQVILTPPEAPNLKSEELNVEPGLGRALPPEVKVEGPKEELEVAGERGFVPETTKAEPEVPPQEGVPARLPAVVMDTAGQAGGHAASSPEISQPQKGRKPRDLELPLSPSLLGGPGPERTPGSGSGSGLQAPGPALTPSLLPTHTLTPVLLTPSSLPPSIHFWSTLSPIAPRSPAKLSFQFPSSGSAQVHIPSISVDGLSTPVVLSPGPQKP
Particulars: protein: recombinant; tags: N-terminal GST; dsDNA, one strand shown. The method in brief:
as §1

The next assay addresses T3, GABPA (Homo sapiens, UniProt Q06546 1-454).
T3 sequence: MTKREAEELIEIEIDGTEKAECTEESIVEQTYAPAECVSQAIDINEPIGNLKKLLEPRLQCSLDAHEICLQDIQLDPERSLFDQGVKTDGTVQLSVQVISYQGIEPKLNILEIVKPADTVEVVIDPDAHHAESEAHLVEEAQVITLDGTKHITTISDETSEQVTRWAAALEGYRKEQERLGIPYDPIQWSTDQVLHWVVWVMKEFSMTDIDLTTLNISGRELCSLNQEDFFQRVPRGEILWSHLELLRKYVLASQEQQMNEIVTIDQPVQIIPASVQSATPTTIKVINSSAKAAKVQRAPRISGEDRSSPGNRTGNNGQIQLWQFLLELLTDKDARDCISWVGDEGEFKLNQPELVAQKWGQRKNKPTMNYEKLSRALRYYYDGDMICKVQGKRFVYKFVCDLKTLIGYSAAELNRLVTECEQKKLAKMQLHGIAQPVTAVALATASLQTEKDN
To be noted: protein: recombinant; tags: N-terminal GST; dsDNA, one strand shown. The method in brief: as §1

Another assay has as its target T4, ERG (Homo sapiens, UniProt P11308 1-479).
T4 sequence: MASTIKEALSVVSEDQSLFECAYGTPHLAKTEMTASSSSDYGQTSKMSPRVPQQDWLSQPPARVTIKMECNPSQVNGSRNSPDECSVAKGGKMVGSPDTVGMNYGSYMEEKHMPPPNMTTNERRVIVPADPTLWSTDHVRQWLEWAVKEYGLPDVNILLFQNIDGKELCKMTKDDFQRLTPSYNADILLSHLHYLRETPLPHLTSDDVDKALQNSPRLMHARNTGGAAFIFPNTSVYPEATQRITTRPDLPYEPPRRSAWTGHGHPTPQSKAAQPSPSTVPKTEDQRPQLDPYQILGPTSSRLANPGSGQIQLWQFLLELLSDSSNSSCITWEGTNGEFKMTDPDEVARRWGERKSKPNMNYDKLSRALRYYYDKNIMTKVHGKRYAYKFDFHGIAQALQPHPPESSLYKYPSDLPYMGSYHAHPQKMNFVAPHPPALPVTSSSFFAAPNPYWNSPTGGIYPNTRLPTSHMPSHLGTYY
Particulars: protein: recombinant; tags: N-terminal GST; dsDNA, one strand shown. A digest of the protocol: as §1

Another assay has as its target ELF1 (Homo sapiens, UniProt P32519 1-619). Particulars: protein: recombinant; tags: N-terminal GST; dsDNA, one strand shown. A digest of the protocol:
as §1

The target of another assay is T5, EHF (Homo sapiens, UniProt Q9NZC4 1-300).
T5 sequence: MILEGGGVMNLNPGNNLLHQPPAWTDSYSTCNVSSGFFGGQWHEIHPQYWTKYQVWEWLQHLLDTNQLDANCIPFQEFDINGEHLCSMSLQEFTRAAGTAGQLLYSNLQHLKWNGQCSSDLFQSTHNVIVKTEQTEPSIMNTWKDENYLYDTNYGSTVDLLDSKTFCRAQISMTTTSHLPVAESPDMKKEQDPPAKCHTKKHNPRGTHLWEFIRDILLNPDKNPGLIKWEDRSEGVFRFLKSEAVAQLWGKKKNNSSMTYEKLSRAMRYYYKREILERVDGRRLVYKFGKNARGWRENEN
Particulars: protein: recombinant; tags: N-terminal GST; dsDNA, one strand shown. The method in brief: as §1

In the next assay the target is SPI1 (Homo sapiens, UniProt P17947 1-270). Particulars: protein: recombinant; tags: N-terminal GST; dsDNA, one strand shown. A digest of the protocol: as §1
The next assay deals with SPIB (Homo sapiens, UniProt Q01892 1-262). To be noted: protein: recombinant; tags: N-terminal GST; dsDNA, one strand shown. The method in brief:
as §1

The next assay deals with T6, ELK3 (Homo sapiens, UniProt P41970 1-407).
T6 sequence: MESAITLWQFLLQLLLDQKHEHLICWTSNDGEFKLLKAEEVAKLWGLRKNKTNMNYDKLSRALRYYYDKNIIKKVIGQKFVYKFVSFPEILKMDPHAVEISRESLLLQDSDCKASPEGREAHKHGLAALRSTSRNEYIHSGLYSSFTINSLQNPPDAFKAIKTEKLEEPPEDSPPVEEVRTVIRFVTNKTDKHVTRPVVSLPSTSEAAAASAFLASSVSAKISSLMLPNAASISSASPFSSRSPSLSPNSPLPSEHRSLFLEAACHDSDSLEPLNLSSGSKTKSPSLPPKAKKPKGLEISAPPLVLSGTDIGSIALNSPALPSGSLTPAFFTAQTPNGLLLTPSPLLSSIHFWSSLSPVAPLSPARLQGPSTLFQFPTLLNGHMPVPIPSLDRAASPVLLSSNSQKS
Particulars: protein: recombinant; tags: N-terminal GST; dsDNA, one strand shown. The method in brief: as §1

A further assay has as its target T7, FEV (Homo sapiens, UniProt Q99581 1-238).
T7 sequence: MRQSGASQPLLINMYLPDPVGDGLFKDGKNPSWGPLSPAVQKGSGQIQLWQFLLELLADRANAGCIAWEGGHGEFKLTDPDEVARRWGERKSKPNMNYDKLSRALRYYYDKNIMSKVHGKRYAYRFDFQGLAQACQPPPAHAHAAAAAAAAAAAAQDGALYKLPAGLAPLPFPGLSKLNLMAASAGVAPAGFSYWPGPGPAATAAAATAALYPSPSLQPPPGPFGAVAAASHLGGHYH
Particulars: protein: recombinant; tags: N-terminal GST; dsDNA, one strand shown. A digest of the protocol: as §1

The target of the next assay is ETV5 (Homo sapiens, UniProt P41161 1-510). Particulars: protein: recombinant; tags: N-terminal GST; dsDNA, one strand shown. A digest of the protocol: as §1
Chain of ETV5 (P41161 whole entry): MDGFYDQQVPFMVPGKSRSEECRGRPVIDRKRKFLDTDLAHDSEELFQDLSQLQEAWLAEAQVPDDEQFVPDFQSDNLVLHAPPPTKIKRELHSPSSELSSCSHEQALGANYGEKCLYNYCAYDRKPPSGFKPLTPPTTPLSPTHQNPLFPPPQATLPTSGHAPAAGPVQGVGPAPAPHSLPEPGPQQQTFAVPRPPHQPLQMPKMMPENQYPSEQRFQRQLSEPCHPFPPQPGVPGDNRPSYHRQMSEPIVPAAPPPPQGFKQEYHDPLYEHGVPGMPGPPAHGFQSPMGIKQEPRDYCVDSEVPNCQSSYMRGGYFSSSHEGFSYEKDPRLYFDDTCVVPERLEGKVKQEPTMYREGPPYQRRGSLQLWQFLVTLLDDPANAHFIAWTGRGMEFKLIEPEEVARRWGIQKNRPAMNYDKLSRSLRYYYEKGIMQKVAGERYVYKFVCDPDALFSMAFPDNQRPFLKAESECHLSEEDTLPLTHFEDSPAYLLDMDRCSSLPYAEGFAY
The target in a further assay is HSF1 (Homo sapiens, UniProt Q00613 1-529). To be noted: protein: recombinant; tags: N-terminal GST; chain copies: 3; dsDNA, one strand shown. The method in brief:
as §1

A further assay has as its target ELF4 (Homo sapiens, UniProt Q99607 1-663). To be noted: protein: recombinant; tags: N-terminal GST; dsDNA, one strand shown. The method in brief:
as §1

In another assay the target is T8, ELK4 (Homo sapiens, UniProt P28324-2 1-405).
T8 sequence: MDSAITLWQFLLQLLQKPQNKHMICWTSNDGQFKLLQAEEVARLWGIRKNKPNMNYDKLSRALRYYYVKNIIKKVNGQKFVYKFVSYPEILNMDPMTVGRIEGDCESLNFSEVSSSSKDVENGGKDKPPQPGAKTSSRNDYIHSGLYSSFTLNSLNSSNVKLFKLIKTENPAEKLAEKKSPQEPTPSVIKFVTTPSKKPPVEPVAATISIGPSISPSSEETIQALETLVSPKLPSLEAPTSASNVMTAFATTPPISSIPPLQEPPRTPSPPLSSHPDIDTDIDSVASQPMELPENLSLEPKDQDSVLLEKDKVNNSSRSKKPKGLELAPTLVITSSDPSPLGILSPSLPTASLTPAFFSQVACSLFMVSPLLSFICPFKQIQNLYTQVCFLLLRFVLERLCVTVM
To be noted: protein: recombinant; tags: N-terminal GST; dsDNA, one strand shown. A digest of the protocol: as §1

Another assay has as its target T9, ETV2 (Homo sapiens, UniProt O00321 1-342).
T9 sequence: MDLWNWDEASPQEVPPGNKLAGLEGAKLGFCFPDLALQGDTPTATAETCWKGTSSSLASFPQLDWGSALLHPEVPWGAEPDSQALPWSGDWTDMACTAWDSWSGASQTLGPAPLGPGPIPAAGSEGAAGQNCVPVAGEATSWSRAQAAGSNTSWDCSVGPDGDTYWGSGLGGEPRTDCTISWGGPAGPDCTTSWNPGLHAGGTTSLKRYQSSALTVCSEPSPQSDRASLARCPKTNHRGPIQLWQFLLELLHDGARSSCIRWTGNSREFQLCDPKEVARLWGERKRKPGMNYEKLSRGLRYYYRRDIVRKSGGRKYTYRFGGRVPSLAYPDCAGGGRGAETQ
To be noted: protein: recombinant; tags: N-terminal GST; dsDNA, one strand shown. The method in brief: as §1

A further assay addresses CRX (Homo sapiens, UniProt O43186 1-299). To be noted: protein: recombinant; tags: N-terminal GST; dsDNA, one strand shown. A digest of the protocol: as §1
The target of another assay is ETV1 (Homo sapiens, UniProt P50549 1-477). To be noted: protein: recombinant; tags: N-terminal GST; dsDNA, one strand shown. The method in brief: as §1
Chain of ETV1 (P50549 whole entry): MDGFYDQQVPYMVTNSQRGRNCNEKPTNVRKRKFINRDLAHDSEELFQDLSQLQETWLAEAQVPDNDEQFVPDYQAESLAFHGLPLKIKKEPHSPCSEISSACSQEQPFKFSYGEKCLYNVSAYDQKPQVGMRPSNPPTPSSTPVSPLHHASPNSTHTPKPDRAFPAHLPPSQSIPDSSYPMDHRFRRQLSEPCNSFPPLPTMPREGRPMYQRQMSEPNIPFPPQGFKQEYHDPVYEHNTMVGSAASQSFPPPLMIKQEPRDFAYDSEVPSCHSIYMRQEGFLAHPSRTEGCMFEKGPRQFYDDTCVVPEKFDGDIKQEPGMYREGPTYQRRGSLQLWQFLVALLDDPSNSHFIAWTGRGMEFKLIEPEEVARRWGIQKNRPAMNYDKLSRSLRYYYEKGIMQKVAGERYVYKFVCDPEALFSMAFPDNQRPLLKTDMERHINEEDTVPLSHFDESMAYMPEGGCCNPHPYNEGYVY
Another assay deals with T10, ELF3 (Homo sapiens, UniProt P78545 1-371).
T10 sequence: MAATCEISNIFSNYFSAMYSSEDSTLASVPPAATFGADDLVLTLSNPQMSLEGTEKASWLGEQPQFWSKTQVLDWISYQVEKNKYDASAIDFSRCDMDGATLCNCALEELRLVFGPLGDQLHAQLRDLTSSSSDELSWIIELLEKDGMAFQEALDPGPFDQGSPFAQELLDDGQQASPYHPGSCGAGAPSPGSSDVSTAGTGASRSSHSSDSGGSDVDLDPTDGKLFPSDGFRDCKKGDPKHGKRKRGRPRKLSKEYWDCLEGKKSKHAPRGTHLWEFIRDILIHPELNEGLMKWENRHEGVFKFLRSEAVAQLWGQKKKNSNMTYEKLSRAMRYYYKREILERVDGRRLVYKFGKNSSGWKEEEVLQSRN
Particulars: protein: recombinant; tags: N-terminal GST; dsDNA, one strand shown. A digest of the protocol:
as §1

Chain of CRX (O43186 whole entry): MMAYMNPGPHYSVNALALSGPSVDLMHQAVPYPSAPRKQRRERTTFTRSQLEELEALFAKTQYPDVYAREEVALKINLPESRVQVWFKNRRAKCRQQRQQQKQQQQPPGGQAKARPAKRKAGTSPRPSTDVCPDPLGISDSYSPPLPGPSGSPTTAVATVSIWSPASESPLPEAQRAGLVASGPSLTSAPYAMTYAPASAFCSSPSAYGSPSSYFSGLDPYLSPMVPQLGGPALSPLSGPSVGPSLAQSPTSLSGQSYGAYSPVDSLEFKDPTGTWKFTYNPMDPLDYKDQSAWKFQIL
Chain of HSF1 (Q00613 whole entry): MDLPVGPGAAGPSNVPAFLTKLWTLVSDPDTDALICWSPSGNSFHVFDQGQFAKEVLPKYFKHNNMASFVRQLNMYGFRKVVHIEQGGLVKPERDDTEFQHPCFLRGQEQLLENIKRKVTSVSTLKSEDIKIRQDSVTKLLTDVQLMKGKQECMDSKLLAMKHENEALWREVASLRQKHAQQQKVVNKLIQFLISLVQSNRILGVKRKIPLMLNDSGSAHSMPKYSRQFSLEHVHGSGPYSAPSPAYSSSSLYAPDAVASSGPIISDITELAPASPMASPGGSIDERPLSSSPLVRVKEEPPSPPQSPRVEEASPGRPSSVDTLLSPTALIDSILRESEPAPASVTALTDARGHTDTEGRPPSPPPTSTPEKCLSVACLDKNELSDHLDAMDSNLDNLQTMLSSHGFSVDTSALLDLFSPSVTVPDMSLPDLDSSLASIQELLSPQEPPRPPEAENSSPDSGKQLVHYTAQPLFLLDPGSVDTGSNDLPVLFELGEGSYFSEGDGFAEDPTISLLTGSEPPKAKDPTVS
Chain of ELF4 (Q99607 whole entry): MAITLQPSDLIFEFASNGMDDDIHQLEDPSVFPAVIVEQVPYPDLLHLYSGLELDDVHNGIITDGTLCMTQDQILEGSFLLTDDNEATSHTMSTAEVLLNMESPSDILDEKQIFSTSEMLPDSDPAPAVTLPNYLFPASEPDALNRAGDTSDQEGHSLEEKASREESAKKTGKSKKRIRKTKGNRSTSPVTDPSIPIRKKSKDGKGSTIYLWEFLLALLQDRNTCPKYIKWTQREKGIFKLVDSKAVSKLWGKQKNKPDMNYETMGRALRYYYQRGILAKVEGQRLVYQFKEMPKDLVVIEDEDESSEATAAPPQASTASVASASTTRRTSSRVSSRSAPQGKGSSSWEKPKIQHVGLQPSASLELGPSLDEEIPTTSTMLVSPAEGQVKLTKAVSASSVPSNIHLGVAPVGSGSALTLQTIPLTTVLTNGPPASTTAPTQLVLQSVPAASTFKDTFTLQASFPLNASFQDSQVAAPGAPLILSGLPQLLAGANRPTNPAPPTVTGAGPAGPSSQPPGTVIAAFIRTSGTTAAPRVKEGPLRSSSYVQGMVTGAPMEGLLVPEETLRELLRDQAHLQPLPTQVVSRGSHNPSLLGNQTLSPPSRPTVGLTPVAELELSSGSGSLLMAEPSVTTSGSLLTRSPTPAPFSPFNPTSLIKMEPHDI
Chain of SPIB (Q01892 whole entry): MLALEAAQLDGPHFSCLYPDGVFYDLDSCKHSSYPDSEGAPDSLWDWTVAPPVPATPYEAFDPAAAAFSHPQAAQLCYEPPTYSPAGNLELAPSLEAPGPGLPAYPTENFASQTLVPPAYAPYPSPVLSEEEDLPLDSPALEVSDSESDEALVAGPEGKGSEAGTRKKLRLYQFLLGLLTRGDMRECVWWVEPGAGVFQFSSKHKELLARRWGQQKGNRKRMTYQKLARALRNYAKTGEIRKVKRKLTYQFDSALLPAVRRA
Chain of ELF1 (P32519 whole entry): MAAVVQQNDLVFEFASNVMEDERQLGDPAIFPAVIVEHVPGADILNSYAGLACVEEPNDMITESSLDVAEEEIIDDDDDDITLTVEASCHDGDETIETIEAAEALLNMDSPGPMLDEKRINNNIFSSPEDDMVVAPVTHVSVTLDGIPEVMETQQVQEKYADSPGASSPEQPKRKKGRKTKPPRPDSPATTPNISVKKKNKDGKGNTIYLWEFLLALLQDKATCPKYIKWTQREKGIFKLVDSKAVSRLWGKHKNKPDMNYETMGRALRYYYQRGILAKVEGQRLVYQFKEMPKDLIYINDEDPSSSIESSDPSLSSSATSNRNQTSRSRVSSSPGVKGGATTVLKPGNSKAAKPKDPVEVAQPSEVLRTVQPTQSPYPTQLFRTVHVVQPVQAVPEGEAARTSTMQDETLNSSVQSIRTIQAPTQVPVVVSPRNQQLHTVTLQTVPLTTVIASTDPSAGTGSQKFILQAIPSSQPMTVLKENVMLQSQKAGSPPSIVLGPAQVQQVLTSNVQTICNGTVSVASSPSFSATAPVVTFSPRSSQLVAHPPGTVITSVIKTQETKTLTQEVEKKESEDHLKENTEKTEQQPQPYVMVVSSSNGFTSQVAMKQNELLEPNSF

Turning to ATTGTC, the binding signal with FLI1 was 1.17 fold enrichment (6-mer frequency, TF over GST control); in the assay with ELK1, 1.07 fold enrichment (6-mer frequency, TF over GST control); in the assay with GABPA, 1.16 fold enrichment (6-mer frequency, TF over GST control); with ERG, 1.13 fold enrichment (6-mer frequency, TF over GST control); in the assay with ELF1, 1.13 fold enrichment (6-mer frequency, TF over GST control); in the assay with EHF, 1.08 fold enrichment (6-mer frequency, TF over GST control). Further, the binding signal with SPI1 was 1.05 fold enrichment (6-mer frequency, TF over GST control); with SPIB it was 1.14 fold enrichment (6-mer frequency, TF over GST control); with ELK3 it was 1.35 fold enrichment (6-mer frequency, TF over GST control); in the assay with FEV, 1.11 fold enrichment (6-mer frequency, TF over GST control); in the assay with ETV5, 1.14 fold enrichment (6-mer frequency, TF over GST control); in the assay with HSF1 it was 1.04 fold enrichment (6-mer frequency, TF over GST control). Also, the binding signal is 1.08 fold enrichment (6-mer frequency, TF over GST control) with ELF4; 1.17 fold enrichment (6-mer frequency, TF over GST control) with ELK4; 1.14 fold enrichment (6-mer frequency, TF over GST control) with ETV2; 1.06 fold enrichment (6-mer frequency, TF over GST control) with CRX; 1.21 fold enrichment (6-mer frequency, TF over GST control) with ETV1.

Regarding CATAAA, the binding signal with FLI1 is 1 fold enrichment (6-mer frequency, TF over GST control); with SPIB it was 1.01 fold enrichment (6-mer frequency, TF over GST control); in the assay with FEV it was 1 fold enrichment (6-mer frequency, TF over GST control); with ETV5, 1.03 fold enrichment (6-mer frequency, TF over GST control); with HSF1, 1.07 fold enrichment (6-mer frequency, TF over GST control); in the assay with ELF4 it was 1.06 fold enrichment (6-mer frequency, TF over GST control). Besides, the binding signal in the assay with ELF3 is 1.08 fold enrichment (6-mer frequency, TF over GST control); in the assay with CRX, 1.11 fold enrichment (6-mer frequency, TF over GST control); with ETV1 it was 1.03 fold enrichment (6-mer frequency, TF over GST control).
